Laboratory results reported in PubChem BioAssay (NCI).
This is part of a sample that, as a whole, favours compounds with a hit. Of some 83,000 tested, about 20% had one in any assay.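 Values shown are percent growth following 48 h exposure of cells in 96-well plates to a single concentration of compound; below 10 was considered active.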 A number with no mark means an inactive call. Calls of active or inactive are those of the source.

Experiments:
Assay in all cases: NCI-60 one-dose screen, 48 h (100 = growth as untreated, 0 = no growth, -100 = all killed)
Conditions in all cases: 10 µM unless noted
NCI-H23 lung = system: NCI-H23 lung
NCI-H226 lung = system: NCI-H226 lung
NCI-H322M lung = system: NCI-H322M lung
HOP-62 NSCLC = system: HOP-62 NSCLC
NCI-H460 lung = system: NCI-H460 lung
HOP-92 NSCLC = system: HOP-92 NSCLC
NCI-H522 lung = system: NCI-H522 lung
A549/ATCC NSCLC = system: A549/ATCC NSCLC
786-0 renal = system: 786-0 renal
COLO 205 colon = system: COLO 205 colon

SMILES | growth (NCI-H23 lung) | growth (NCI-H226 lung) | growth (NCI-H322M lung) | growth (HOP-62 NSCLC) | growth (NCI-H460 lung) | growth (HOP-92 NSCLC) | growth (NCI-H522 lung) | growth (A549/ATCC NSCLC) | growth (786-0 renal) | growth (COLO 205 colon)
[2H]C([2H])([2H])Oc1ccc(F)cc1/C=C/C(=O)/C=C(O)/C=C/c1cc(F)ccc1OC([2H])([2H])[2H] | 88.9% | 105% | 107% | 91.9% | 88.6% | 99.3% | 74.4% | 93.7% | 99.7% | 116%
C=C1C(=O)O[C@H]2[C@H]1CC/C(COC(=O)/C=C/C(=O)OC/C1=C/CC[C@@]3(C)O[C@H]3[C@H]3OC(=O)C(=C)[C@@H]3CC1)=C\CC[C@@]1(C)O[C@@H]21 | 94.1% | 80.6% | 101% | 96.6% | 100% | 19% | -32% (active) | 88.6% | 5.31% (active) | 11.3%
COC(=O)c1c2c(c(C)[n+]([O-])c1C)C(=O)C(NCc1cccc(Cl)c1)=CC2=O | 14.7% | 79.8% | 1.86% (active) | 41.6% | 10.1% | 38% | -10.4% (active) | 6.34% (active) | 39.5% | -50.3% (active)
Cc1c(CC(=S)N2CCOCC2)nnn1-c1cccc(C(F)(F)F)c1 | 107% | 107% | 109% | 101% | 103% | 111% | 89.6% | 107% | 110% | 119%
COc1ccc2cc(-c3ccnc4c(N=Nc5ccc(Cl)cc5)c(N)nn34)ccc2c1 | 108% | 90.2% | 102% | 94.4% | 100% | 98.7% | 95.6% | 81.9% | 106% | 110%
O=C(CCSc1nnc2n(Cc3ccccc3)c(=O)c3c4c(sc3n12)CCCC4)N1CCN(c2ccccc2)CC1 | 102% | 100% | 99.8% | 103% | 102% | 94% | 104% | 104% | 102% | 102%
CCCCNc1cc(-c2cn[nH]c2-c2cc(C)cc(OC)c2)nc(-c2cccnc2)n1 | 101% | 87.4% | 86.9% | 95.6% | 99.7% | 68.2% | 81.2% | 94.3% | 68.2% | 99.5%
CCN1C2CCC1/C(=C\c1ccc(F)cc1)C(=O)/C2=C/c1ccc(F)cc1 | 29.2% | 51.6% | 42.9% | 46% | 46.4% | 38.1% | 36.7% | 52.6% | 42.5% | 20.7%
O=C(Cc1ccc(NC(=O)c2cccc(Cl)c2)cc1)NCc1ccccc1 | 73.2% | 87% | 73.9% | 46.6% | 28.8% | 72.2% | 55.1% | 43.9% | 53.6% | 39.3%
COc1cccc(/C=C/C(=O)c2cc3c(N)c(C(=O)Nc4cccc5ccccc45)sc3nc2C)c1 | 28.4% | 36.4% | 41.1% | 25% | -0.349% (active) | 68.8% | 12% | 20.3% | 3.42% (active) | 33.9%
O=C(Nc1cc(Cl)ccc1O)c1cccc(Nc2ccnc(C(F)(F)F)c2)c1 | 11.6% | 54.2% | 59.1% | 64.8% | 30.5% | 53.6% | 30.6% | 37.1% | 49.3% | 90.9%
CCOc1cccc(/C=N/NC(=O)c2cccc(Nc3ccnc(C(F)(F)F)c3)c2)c1O | 24.9% | 32.9% | 36.5% | 12.3% | 7.86% (active) | 51.3% | 40.4% | 38% | 2.63% (active) | 37%
O=C1/C(=C/c2ccc(F)cc2)CN(C(=O)C(Cl)Cl)C/C1=C\c1ccc(F)cc1 | -48.1% (active) | 0.691% (active) | -63% (active) | -19.1% (active) | -78% (active) | -48% (active) | -58.1% (active) | -31.8% (active) | -56.2% (active) | -70.2% (active)
S=C(c1ccc2c(c1)OCO2)N1CCN(c2cccc(Cl)c2)CC1 | 35% | 34.2% | 57.3% | 37.5% | 6.73% (active) | 63.9% | 2.22% (active) | 35.9% | 37.8% | 25.4%
C#CCNC(=O)[C@]1(C)CCC[C@@]2(C)[C@H]1CC=C1C=C(C(C)C)CC[C@@H]12 | 100% | 97.6% | 100% | 98.7% | 106% | 109% | 96.2% | 97.6% | 96.8% | 115%
CN1CCN(C(=O)[C@@]2(C)CC[C@]3(C)CC[C@]4(C)C(=CC[C@@H]5[C@@]6(C)CCC(=O)NC(C)(C)[C@@H]6CC[C@]54C)[C@@H]3C2)CC1 | 61.8% | 68.3% | 70.7% | 62.8% | 31.8% | 15.9% | 74.8% | 51.9% | 47.9% | 7.65% (active)
COc1cccc(/C=C/C(=O)c2cccc(Nc3nc(Nc4ccccc4)nc(Nc4ccccc4)n3)c2)c1 | 82.2% | 94.2% | 86.6% | 79.2% | 91.9% | 17.7% | 85.6% | 68.5% | 89% | 87.5%
O=C1/C=C/[C@@H](O)[C@@H]2C[C@@H](O)C[C@H]2/C=C/CCC[C@@H](O)CCO1 | 77.1% | 77.3% | 99.3% | 103% | 110% | 98% | 108% | 89.3% | 61.5% | 114%
O=c1cc(-c2ccccc2)[nH]c2ncc(-c3ccc(F)cc3)n12 | 72.2% | 86.6% | 94.2% | 67.7% | 47.4% | 54.9% | 36% | 66.2% | 79.5% | 77.4%
Cc1ccc(/C=C(\C#N)n2nnc3cc(F)c(F)cc32)cc1 | 27.1% | 47.6% | 4.87% (active) | 23.1% | 22% | -5.1% (active) | 1.39% (active) | 10.1% | -26.8% (active) | -27.9% (active)
Cc1ccc2c(=O)cc(C(=O)Nc3sc4c(c3C(=O)NCc3cccnc3)CCCC4)oc2c1C | 101% | 107% | 103% | 104% | 109% | 97.3% | 100% | 98.4% | 108% | 110%
COc1ccc(C#Cc2ccc(=O)oc2-c2cc(OC)c(OC)c(OC)c2)cc1O | 45.7% | 71.3% | 49.7% | 28.6% | 15.3% | 48.4% | 20.6% | 42.6% | 54.3% | 69.4%
CN(Cc1cc(Br)cc(Br)c1O)Cc1cc(Br)cc(Br)c1O | 36.9% | 52% | 26.4% | 30.9% | 19.1% | 32.3% | 3.36% (active) | 36.8% | 39.9% | 84%
COc1ccc(C2CC(c3cc(OC)c(OC)c(OC)c3)=NO2)cc1OCCCCOc1cc2c(cc1OC)C(=O)N1CCC[C@H]1C=N2 (stereo not given in full) | -16% (active) | -0.71% (active) | 17.4% | 22.8% | -14.8% (active) | 20.3% | -32.5% (active) | 20% | -35.3% (active) | -32.9% (active)
O=c1ccc(=O)n(-c2nc(-c3ccc([N+](=O)[O-])cc3)cs2)[nH]1 | 90.7% | 96.3% | 104% | 107% | 102% | 103% | 95.8% | 88.9% | 81.3% | 105%
CNC(C)[C@H]1CCC2C3CC=C4C(=O)[C@@H](NC(=O)C=C(C)C)CC[C@]4(C)C3CC[C@@]21C (stereo not given in full) | 30.1% | 46.5% | 13.9% | -4.38% (active) | -24.6% (active) | 9.2% (active) | 58.5% | 30.3% | 3.96% (active) | -82.4% (active)
